Laboratory results taken from PubChem BioAssay AID1159580 (chemical genetic matrix, 2015).
Several values for one entry are separate records, joined by “and”; a condition that tells them apart may be missing. Equal entries are not always repeated. The campaign covered roughly 5,500 compounds. About 2,000 (36%) were called active. About 18% were inconclusive and are not listed. Cut-off read from the data, not from the text of the source: active = normalized growth mostly below about 0.91 (no sharp cut-off); inconclusive = no clear call, values can overlap the other calls; inactive = mostly above about 0.92. The list shows a part of the results.

Experiment: chemical genetic growth profiling, strain panel (AID 1159580);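 note: tested at 20 µM; growth read once vehicle control cultures reached saturation at 30 °C; 1 = growth at the plate median or of vehicle wells; lower values mean less growth of the strain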
Settings: S. cerevisiae deletion strains, growth OD

Measured: normalized growth

CCOC([O-])=Nc1c[n+](N2CCOCC2)no1
inactive: locus YAL013W, strain DEP1, hits give low values 1.01 | locus YAL021C, strain ccr4, hits give low values 0.994 | locus YAL026C, strain drs2, hits give low values 0.999 | locus YAL030W, strain snc1, hits give low values 0.991 | locus YBL061C, strain skt5, hits give low values 0.997 | locus YBR009C, strain hhf1, hits give low values 0.997 | locus YBR021W, strain FUR4, hits give low values 1.03 | locus YBR023C, strain chs3, hits give low values 0.986 | locus YBR171W, strain sec66, hits give low values 1 | locus YBR229C, strain ROT2, hits give low values 1.01 | locus YBR231C, strain swc5, hits give low values 0.997 | locus YBR279W, strain paf1, hits give low values 1.01 | locus YCL011C, strain gbp2, hits give low values 0.996 | locus YCL016C, strain dcc1, hits give low values 0.978 | locus YCL029C, strain bik1, hits give low values 0.991 | locus YCL061C, strain MRC1, hits give low values 0.998 | locus YCL069W, strain vba3, hits give low values 0.996 | locus YCR088W, strain abp1, hits give low values 0.999 | locus YDL005C, strain med2, hits give low values 0.993 | locus YDL035C, strain GPR1, hits give low values 1.03 | locus YDL040C, strain nat1, hits give low values 1 | locus YDL074C, strain BRE1, hits give low values 1.04 | locus YDL101C, strain DUN1, hits give low values 1.02 | locus YDL134C, strain PPH21, hits give low values 1.01 | locus YDL185W, strain tfp1, hits give low values 0.984 | locus YDL192W, strain arf1, hits give low values 0.998 | locus YDR001C, strain nth1, hits give low values 0.993 | locus YDR069C, strain doa4, hits give low values 1 | locus YDR101C, strain arx1, hits give low values 0.972 | locus YDR137W, strain rgp1, hits give low values 1.01 | locus YDR150W, strain NUM1, hits give low values 1.02 | locus YDR159W, strain sac3, hits give low values 0.993 | locus YDR162C, strain NBP2, hits give low values 1.01 | locus YDR195W, strain ref2 1 | locus YDR297W, strain sur2, hits give low values 1 | locus YDR318W, strain mcm21, hits give low values 0.99 | locus YDR334W, strain swr1, hits give low values 0.984 | locus YDR335W, strain msn5, hits give low values 0.991 | locus YDR388W, hits give low values 0.997 | locus YDR392W, strain spt3, hits give low values 0.927 | locus YDR502C, strain sam2, hits give low values 0.988 | locus YEL003W, strain gim4, hits give low values 1 | locus YEL037C, strain rad23, hits give low values 0.993 | locus YEL061C, strain CIN8 (second series), hits give low values 1 | locus YEL061C, strain CIN8, hits give low values 1.01 | locus YER015W, strain faa2, hits give low values 0.979 | locus YER016W, strain bim1, hits give low values 1.01 | locus YER110C, hits give low values 0.984 | locus YER111C, strain swi4, hits give low values 0.979 | locus YER155C, strain BEM2 (second series), hits give low values 0.984 | locus YER155C, strain BEM2, hits give low values 1 | locus YER167W, strain BCK2, hits give low values 1.01 | locus YFR010W, strain ubp6, hits give low values 0.986 | locus YGL078C, strain dbp3, hits give low values 0.987 | locus YGL086W, strain mad1, hits give low values 1 | locus YGL167C, strain pmr1, hits give low values 1 | locus YGL173C, strain kem1, hits give low values 0.994 | locus YGL227W, strain vid30, hits give low values 0.993 | locus YGL240W, strain doc1, hits give low values 1.01 | locus YGL248W, strain PDE1, hits give low values 1.01 | locus YGL253W, strain hxk2, hits give low values 0.993 | locus YGR078C, strain PAC10, hits give low values 1 | locus YGR135W, strain pre9, hits give low values 0.986 | locus YGR229C, strain SMI1, hits give low values 1.02 | locus YGR252W, strain gcn5, hits give low values 1.01 | locus YHR013C, strain ard1, hits give low values 0.985 | locus YHR027C, strain rpn1, hits give low values 0.987 | locus YHR030C, strain SLT2, hits give low values 1.01 and 1.02 | locus YHR079C, strain IRE1 (second series), hits give low values 1 | locus YHR079C, strain IRE1, hits give low values 1.03 | locus YHR094C, strain hxt1, hits give low values 0.998 | locus YHR129C, strain ARP1, hits give low values 1.01 | locus YHR142W, strain chs7, hits give low values 0.992 | locus YHR200W, strain rpn10, hits give low values 0.995 | locus YIL066C, strain RNR3, hits give low values 1.01 | locus YIL073C, strain SPO22, hits give low values 0.973 | locus YIL125W, strain kgd1, hits give low values 1 | locus YIR030C, strain dcg1, hits give low values 0.992 | locus YJL092W, strain hpr5, hits give low values 0.992 | locus YJL095W, strain BCK1 (second series), hits give low values 0.994 | locus YJL095W, strain BCK1, hits give low values 1 and 1.03 | locus YJL115W, strain asf1, hits give low values 0.982 | locus YJL129C, strain trk1, hits give low values 0.997 | locus YJL134W, strain LCB3, hits give low values 1.01 | locus YJL154C, strain vps35, hits give low values 0.99 | locus YJL164C, strain tpk1, hits give low values 0.989 | locus YJL166W, strain qcr8, hits give low values 0.991 | locus YJL168C, strain set2, hits give low values 1 | locus YJL187C, strain SWE1 (second series), hits give low values 1.01 | locus YJL187C, strain SWE1, hits give low values 1.01 | locus YJR043C, strain POL32, hits give low values 0.989 | locus YJR066W, strain TOR1, hits give low values 0.997
